Hit rate of the full screen: of about 52,000 compounds, about 4,300 (8.3%) were called active. The full list was thinned out, with actives kept by preference. Unmarked numbers belong to inactive results. Cut-off read from the data, not from the text of the source: active = survival mostly below about 52% (no sharp cut-off); inactive = mostly above about 56%.
The compounds below were run on DeltatarO mutant (assay: growth inhibition of S. aureus wild type versus tarO mutant, primary screen, teichoic acid synthesis inhibitors, RN4220, OD600 (AID 463173)). Details: OD600, 18 h, hits give low values, screened at 18.75 µg/mL (by protocol).

| Compound | survival |
| --- | --- |
| CC1(c2ccc(Cl)cc2Cl)OCC(Cn2cncn2)O1 (stereo unspecified) | 83% |
| Cc1ccccc1Nc1nc(N)c(C(=O)c2ccccc2Cl)s1 | 92% |
| Cc1ccccc1CNC(=O)c1ccc(CSc2nc3cccnc3n2Cc2ccccc2)cc1 | 55% |
| CCOc1cccc(C(=O)Nc2c(C(=O)c3ccc(OC)cc3)oc3ccccc23)c1 | 28% (active) |
| Cc1cc(C)n(-c2nnc(Nc3ccc(C(C)C)cc3)c3ccccc23)n1 | 80% |
| CCCCOC(=O)c1ccc(Nc2nnc(-n3nc(C)cc3C)c3ccccc23)cc1 | 98% |
| CCOc1ccccc1CNC(=O)c1ccc(NC(=O)N2CCSc3ncccc32)cc1 | 79% |
| COc1cccc(C(=O)n2nc(-c3cccnc3)nc2NCc2ccc(F)cc2)c1 | 71% |
| COc1ccc(CC(=O)Nc2nc3c(s2)CC(C(C)(C)C)CC3)cc1 (stereo unspecified) | 29% (active) |
| Cc1ccc(S(=O)(=O)c2nc(-c3cccs3)oc2SCC(=O)Nc2cc(C)cc(C)c2)cc1 | 70% |
| CCOc1ccc(-n2ccnc2SCC(=O)Nc2cccc3ccccc23)cc1 | 68% |
| CCc1ccc(S(=O)(=O)Nc2ccc3c(c2)n(C)c(=O)c(=O)n3C)cc1 | 79% |
| COc1ccccc1C(=O)Nc1nc2n(n1)C(c1ccc(F)cc1)C=C(c1ccc(Cl)cc1)N2 (stereo unspecified) | 49% |
| O=c1oc2cc(Br)ccc2n1CO | 105% |
| N#Cc1c(Nc2ccccc2)sc(C(=O)c2cccs2)c1N | 75% |
| COC(=O)c1ccc(NC(=O)CSc2n[nH]c(CC(C)C)n2)cc1 | 36% (active) |
| COc1cccc(/C=N/n2c(N)nc3ccccc32)c1OC | 82% |
| COc1ccccc1NC(=O)c1c(NCc2sccc2C)sc2c1CCCCC2 | 85% |
| O=C(Nc1cc(C(F)(F)F)ccc1Cl)c1cnn(-c2ccccc2)c1-n1cccc1 | 0% (active) |

| Compound | survival |
| --- | --- |
| CC1CCC2(CC1)Nc1ccccc1S2 (stereo unspecified) | 105% |
| Cc1c(NC(=O)c2cc(-c3cccc(Cl)c3)on2)c(=O)n(-c2ccccc2)n1C | 55% |
| CCN(C(=O)c1cc2c(s1)-c1ccccc1OC2)c1cccc(C(F)(F)F)c1 | -1% (active) |
| N=c1n(CCO)c2ccccc2n1CCOc1ccc(F)cc1 | 40% (active) |
| CCN1CCN(c2cc(C)c3cc(NC(=O)/C=C/c4ccc(OCCC(C)C)cc4)ccc3n2)CC1 | 112% |
| COc1cccc(CN(CCO)Cc2ccccc2)c1OC | 91% |
| CCOC(=O)c1cc2c(=O)n3ccccc3nc2n(CCCOC)c1=NC(=O)C(C)Oc1ccccc1 (stereo unspecified) | 48% (active) |
| O=C(/C=C/c1ccc(F)cc1)Nc1nc2n(n1)C(c1ccc(Cl)cc1)C=C(c1ccccc1)N2 (stereo unspecified) | 33% (active) |
| COc1ccc(N2CCN(c3nc(-c4ccccc4F)nc4ccccc34)CC2)cc1 | 88% |
| CCN1CCSc2ccc(C(=O)NCc3ccccc3Br)cc21 | 62% |
| COc1ccc(-c2cc(C)no2)cc1S(=O)(=O)N1CCOc2ccc(Cl)cc21 | 92% |
| COC(=O)c1scc(-c2ccc(C)cc2)c1S(=O)(=O)N1CCN(c2ccccc2)CC1 | 72% |
| COC(=O)c1ccccc1NC(=O)Cn1c(=O)n(-c2cccc(OC)c2)c(=O)c2c(C)c(C(=O)N(C)C)sc21 | 117% |
| Cc1cc(=O)n(Cc2ccccc2)c2c1c(C)nn2C | 20% (active) |
| COc1cccc(CNC(=O)c2cnc(N3CCCCC3)c3ccccc23)c1 | 86% |
| Cn1nnc2c(N3CCN(c4ccccc4F)CC3)ncnc21 | 83% |
| CCCOc1ccc(N2CC(C(=O)Nc3cccc(Cl)c3Cl)CC2=O)cc1 (stereo unspecified) | 145% |
| Cc1cccc(Cc2c(C)nc3c(-c4ccccc4)c(C)[nH]n3c2=O)c1 | 16% (active) |
| COc1ccc(-c2cc(C)nc3c(-c4ccc(OC)c(OC)c4)c(C)nn23)cc1 | 63% |

| Compound | survival |
| --- | --- |
| CCOc1ccc(/C=C/c2nc(C#N)c(N(C)C)o2)cc1 | 102% |
| O=C(O)c1ccc(NCc2nc3ccccc3n2CCOc2ccccc2Cl)cc1 | 59% |
| CC(=O)Nc1ccc(NS(=O)(=O)c2c(C)nc3sccn3c2=O)cc1 | 61% |
| COC(=O)C1CC(=O)N(c2ccccc2)C1 (stereo unspecified) | 72% |
| COC(=O)c1ccccc1NC(=S)N(Cc1ccco1)Cc1cc2cc(C)ccc2[nH]c1=O | 94% |
| COc1ccc2c(c1)c1c(c(=O)n(CCc3ccccc3)c(=O)n1Cc1cccc(C)c1)n2C | 70% |
| COc1cccc(NC(=O)CCc2nc(-c3cc(OC)c(OC)c(OC)c3)no2)c1 | 73% |
| CCN(CC)c1ccc(/C=C2/SC(=O)NC2=O)cc1 | 34% (active) |
| Cc1cc(C)cc(-n2ccnc(NCCc3ccccc3)c2=O)c1 | 101% |
| Brc1ccc(-c2nc(N3CCN(c4ccccc4)CC3)c3ccccc3n2)cc1 | 117% |
| COc1ccccc1-c1cc2nc(C)c(CCC(=O)NCCc3ccc(SC)cc3)c(C)n2n1 | 81% |
| CCOc1ccc(NC(=O)c2nn(C)c3c2CS(=O)(=O)c2ccccc2-3)cc1 | 60% |
| COc1ccc(Br)cc1C(=O)Nc1cccc2ccc(C)nc12 | 73% |
| O=C(COc1ccccc1[N+](=O)[O-])Nc1ccc(-c2nc3ccccc3s2)cc1 | 63% |
| CCCN1CC=C2C(C1)C(c1ccc(C(=O)OC)cc1)C(C#N)=C(N)C2(C#N)C#N (stereo unspecified) | 51% (active) |
| Cc1ccccc1NC(=O)CSc1nc(-c2cccs2)nc2cc(=O)[nH]n12 | 93% |
| CCCCN1CC(c2nc3ccccc3n2CCCCOc2ccccc2C)CC1=O (stereo unspecified) | 34% (active) |
| COc1cc(NC(=O)C2CCN(c3nnc(C)c4c(C)n(-c5ccccc5)nc34)CC2)cc(OC)c1 | 87% |
